Screening results deposited in PubChem BioAssay by National Center for Advancing Translational Sciences (NCATS).
CtBP-E1A inh = inhibitors of CtBP/E1A interaction. AID 651724. AlphaScreen GST-E1A/His-CtBP binding, 1536-well; hits give low values. actives 0.49% (n = 340,000). activity change, % (no concentration beside the values); in the data active means activity change below about -65%; inconclusive means mostly about -30% to -63%
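AlphaScreen with 125 nM GST-E1A and 125 nM His-CtBP (5X stocks) in Tris pH 8.0, 300 mM NaCl, BSA, Tween 20, TCEP. Compounds preincubated 2 h at 37 deg C, then glutathione donor/nickel acceptor beads added for 1 h at 37 deg C in dark.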
Six1-Eya2 blk = blocks human Six1 binding to Eya2; activity change, % (no concentration beside the values); actives 0.56% (n = 360,000); AlphaScreen GST-Six1/His-Eya2 binding, biochemical; hits give low values; in the data active means activity change below about -65%; inconclusive means mostly about -30% to -63%
Target sequence (O00167 whole entry, looked up): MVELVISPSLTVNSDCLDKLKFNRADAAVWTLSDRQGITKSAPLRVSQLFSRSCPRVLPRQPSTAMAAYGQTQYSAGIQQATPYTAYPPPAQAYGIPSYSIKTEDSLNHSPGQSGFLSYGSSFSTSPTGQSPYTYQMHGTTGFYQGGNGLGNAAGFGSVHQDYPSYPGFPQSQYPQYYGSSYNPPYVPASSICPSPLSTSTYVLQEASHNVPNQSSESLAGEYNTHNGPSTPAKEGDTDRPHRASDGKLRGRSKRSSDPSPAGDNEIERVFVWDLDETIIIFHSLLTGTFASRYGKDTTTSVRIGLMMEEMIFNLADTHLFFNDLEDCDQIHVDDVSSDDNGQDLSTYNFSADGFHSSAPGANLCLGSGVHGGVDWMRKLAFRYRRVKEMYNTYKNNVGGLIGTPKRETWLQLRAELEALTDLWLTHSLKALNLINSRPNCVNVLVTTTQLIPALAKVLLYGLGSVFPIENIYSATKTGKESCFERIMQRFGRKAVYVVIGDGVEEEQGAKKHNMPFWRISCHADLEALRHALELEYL
Target sequence (Q15475 whole entry, looked up): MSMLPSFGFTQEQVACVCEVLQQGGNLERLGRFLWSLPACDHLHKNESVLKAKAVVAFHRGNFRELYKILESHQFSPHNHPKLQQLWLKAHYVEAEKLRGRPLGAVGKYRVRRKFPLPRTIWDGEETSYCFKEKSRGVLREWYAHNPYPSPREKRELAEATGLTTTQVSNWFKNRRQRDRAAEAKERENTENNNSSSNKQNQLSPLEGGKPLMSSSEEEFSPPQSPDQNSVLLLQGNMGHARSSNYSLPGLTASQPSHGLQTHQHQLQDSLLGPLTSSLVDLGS
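AlphaScreen luminescence read after one hour at 37 °C in darkness. Pin-transferred compounds met GST-Six1 and His-Eya2 protein (5X stock 250 nM/500 nM) plus glutathione donor and Ni-chelate acceptor beads (5X, 50 ug/mL).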
RORgamma inh = ROR gamma (mouse) transcription inhibition | Potency, µM (series often up to 53.6 µM), most hits filed as inhibitors | actives 5.4% (n = 310,000) | P51450 | Drosophila S2 Gal4-RORgamma UAS-luciferase reporter, 20 h; further: nearly all actives have a fitted effect of over 60% in size
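Drosophila Schneider cells stably carrying a metallothionein-driven Gal4 DBD–ROR gamma fusion and a UAS-Photinus luciferase reporter were exposed to compound for 1 hr, then induced with copper sulfate (700 uM final) for 20 hr at ambient temperature before luminescence reading.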
PKM2 act = activators of human pyruvate kinase M2. AID 1631. actives 0.34% (n = 260,000). Potency, µM (doses to about 57.5 µM), most hits filed as activators. purified PKM2, Kinase-Glo ATP luminescence, activation; response scale: 0% is enzyme alone, no compound; further: nearly all actives have a fitted effect of over 55% in size
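Purified hPK-M2 (>95%) run at intermediate activity with 0.1 mM ADP and 0.5 mM PEP in 50 mM imidazole pH 7.2, KCl, MgCl2; 1 h room temperature. ATP formed read by Kinase-Glo luminescence; normalized to uninhibited and no-enzyme controls.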
VP16 counter = Gal4-VP16 reporter inhibition counter-screen; Drosophila S2 Gal4-VP16 UAS-luciferase, luminescence, 20 h; actives 3.5% (n = 310,000); AID 2546; Potency, µM (doses to about 53.6 µM), actives largely listed as inhibitors;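 further: Gal4-VP16 expression switched on by copper sulfate through the metallothionein promoter; nearly all actives have a fitted effect of over 50% in size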
Large screens that a line does not name were inactive. The list is not random: actives were taken first. Their share in the collection is about 5.6%. Unless noted, the call rests on the fitted dose curve; in most records, active means well fitted curve in the direction sought with a large enough effect; inconclusive means small, poorly fitted or top-dose-only effect, or another doubt; inactive means no such curve, though single readings can be large; an effect the other way counts as inactive or inconclusive.

CCn1c(C)nc2cc(C(=O)OC)ccc21	none
CCNC(=S)N1CCC(C(O)(c2ccccc2)c2ccccc2)CC1	none
O=C(CNC(=O)C12CC3CC(CC(C3)C1)C2)N/N=C\c1ccco1	none
N#Cc1cc2cc3c(cc2nc1NCCNC(=S)NCCCN1CCOCC1)OCO3	CtBP-E1A inh inconclusive, Six1-Eya2 blk inconclusive
Cn1c(=O)c2c(nc(CN3CCN(Cc4ccccc4)CC3)n2CCN2CCOCC2)n(C)c1=O	RORgamma inh 1.6µM
COc1ccc(N(CC2CO2)S(=O)(=O)c2ccc(C)cc2)cc1 (stereo not drawn)	none
CCOC(=O)N1CCN(C(=O)CCCCCn2c(=S)[nH]c3ccsc3c2=O)CC1	RORgamma inh 11.2µM, VP16 counter inconclusive
CCOC(=O)c1cnc(-n2cc(C)cn2)nc1Nc1ccccc1OCC	RORgamma inh 1.8µM
CN(C)S(=O)(=O)Oc1ccc(C(=O)Nc2cccc(Cl)c2)cc1	RORgamma inh inconclusive, VP16 counter 13µM
O=C(Nc1nc2c(s1)CCCC2)c1cc(-c2ccc3c(c2)OCO3)nc2ccccc12	VP16 counter inconclusive (no result: CtBP-E1A inh, Six1-Eya2 blk)
CCN(CC)c1ccc(C=C(c2nnnn2-c2ccccc2)c2nnnn2-c2ccccc2)cc1	none
CC[n+]1c(C=C2C=C(C)OC(C)=C2)sc2ccccc21	RORgamma inh inconclusive, VP16 counter 10µM
Cc1cc(C)n2nc(SCC(=O)Nc3ccccc3)nc2n1	none
Cc1c(NC(=S)N/N=C/c2cccc(O)c2)c(=O)n(-c2ccccc2)n1C	none
Cc1cc(C)n(-c2ccc(C(=O)Nc3ccc(C)c(S(=O)(=O)N(C)C)c3)cc2)n1	CtBP-E1A inh inconclusive, Six1-Eya2 blk inconclusive, VP16 counter 18µM
COc1ccccc1OCc1nc2ccccc2n1C	VP16 counter inconclusive (no result: PKM2 act)
O=C(N/N=C\c1ccc[nH]1)c1cncc(Br)c1	RORgamma inh 2.8µM, VP16 counter 5.6µM (no result: CtBP-E1A inh, PKM2 act)
CC1(C)Oc2ccc(C(=O)Nc3ccccc3)cc2N(CC#N)C1=O	none (no result: PKM2 act)
CC(=O)Nc1nc(NC(=O)C(Cl)(Cl)Cl)n(-c2ccccc2)n1	RORgamma inh 7.1µM, VP16 counter 13µM
CC(C)C[C@H](NC(=O)c1nc[nH]c1C(=O)NC(c1ccccc1)c1ccccc1)C(=O)OCc1ccccc1	RORgamma inh 2.51µM, VP16 counter 4.47µM
CC1CC(C)CN(CC(O)COCc2ccccc2F)C1 (stereo not drawn)	none (no result: PKM2 act)
Cc1ccccc1C(=O)/C(C#N)=N/Nc1c(C)n(C)n(-c2ccccc2)c1=O	CtBP-E1A inh -70.3, Six1-Eya2 blk -68.0, RORgamma inh 8.91µM, VP16 counter 20µM
CSc1ccc(/C=N/NC(=O)CNc2cccc3ccccc23)cc1	RORgamma inh 35µM, VP16 counter inconclusive
CCOc1ccc(C2/C(=C(\O)c3cccc(OC)c3)C(=O)C(=O)N2c2ccccn2)cc1OC (stereo not drawn)	none
Cc1cc(-c2n[nH]c(=S)n2Cc2ccccc2)cs1	RORgamma inh 5.6µM, VP16 counter inconclusive
CCC1CCCCN1C(=S)NC(=O)c1cc(S(=O)(=O)N2CCOCC2)ccc1C (stereo not drawn)	RORgamma inh 2.24µM, VP16 counter 3.98µM
Cc1ccc(-n2c(C)cc(/C=N/NC(=O)c3ccncc3)c2C)cc1C	RORgamma inh 4µM, VP16 counter inconclusive
O=[N+]([O-])c1ccc2c(c1)ncn2-c1ccccc1	none
S=C(Nc1ccccc1Oc1ccccc1)Nc1cccc(Cl)c1Cl	RORgamma inh 13µM, VP16 counter inconclusive
CCOC(=O)CNC(=S)n1cnc(N)n1	RORgamma inh 7.94µM
CCCCCCc1cc2cc(S(=O)(=O)c3ccc(Cl)cc3)c(=O)oc2cc1O	RORgamma inh inconclusive, VP16 counter 20µM
CCC(=O)NC(=S)Nc1ccc(S(=O)(=O)NC2CCCCC2)cc1	none
S=c1[nH]nc(-c2ccccc2)n1/N=C/c1ccc(-c2ccccc2Cl)o1	Six1-Eya2 blk inconclusive, RORgamma inh 4.47µM, VP16 counter inconclusive
Cc1cc(Cl)ccc1NC(=S)NCc1ccco1	RORgamma inh inconclusive, VP16 counter 10µM
COc1ccc(N=c2ssnc2Cl)cc1	RORgamma inh inconclusive, VP16 counter inconclusive
Cc1c(F)c(N2CCNC(C)C2)cc2c1c(=O)c(C(=O)O)cn2C1CC1 (stereo not drawn)	none (no result: CtBP-E1A inh, Six1-Eya2 blk, PKM2 act)
FC(F)Oc1ccc(NC(=S)NNc2ccnc3cc(Cl)ccc23)cc1	Six1-Eya2 blk inconclusive
Oc1ccc(/C=N/Nc2cccc3cccnc23)c(O)c1	RORgamma inh 2.51µM
O=C(NCc1nnc(SCc2ccc(F)cc2)n1-c1ccc(F)cc1)C12CC3CC(CC(C3)C1)C2	none
CCNC(=S)NNC(=O)c1cc(CC(C)C)nc2ccccc12	RORgamma inh 0.4µM, VP16 counter inconclusive
O=C(O)c1ccc(Nc2c3ccccc3nc3ccccc23)cc1	RORgamma inh inconclusive, VP16 counter 20µM (no result: PKM2 act)
C/C(N[C@@H]1CSCC1O)=C1/C(=O)CC2[C@@H]1C2(C)C (stereo partly drawn)	RORgamma inh inconclusive (no result: CtBP-E1A inh, Six1-Eya2 blk, PKM2 act)
COc1ccc(/C=N/NC(=O)c2ccccc2O)cc1Cn1cc(Cl)cn1	RORgamma inh 6.3µM, VP16 counter 14µM
Cc1cccc(C(=O)NC(=S)NCc2ccccc2)c1	none (no result: RORgamma inh, PKM2 act, VP16 counter)
COc1ccc2nc(C)cc(N3CCN(c4ccccc4)CC3)c2c1	RORgamma inh 14.1µM
Cc1nc2ccccn2c1-c1csc(NCc2ccco2)n1	RORgamma inh 11µM, VP16 counter inconclusive
NCCCC[C@H](NC(=O)[C@@H]1CCCN1C(=O)[C@H](CO)NC(=O)[C@H](CC(=O)O)NC(=O)CNC(=O)[C@H](CCCN=C(N)N)NC(=O)CN)C(=O)O	none (no result: CtBP-E1A inh, Six1-Eya2 blk, PKM2 act)
Cc1cc(Cl)ccc1NC(=S)NCCC(c1ccccc1)c1ccccc1	RORgamma inh 7.1µM, VP16 counter 6.3µM
Oc1c(CN2CCCCC2)cc(COCc2ccccc2)c2cccnc12	Six1-Eya2 blk -85, RORgamma inh 0.32µM, VP16 counter 0.0089µM
COc1ccc(Cl)cc1NC(=O)CN(C)CC(=O)Nc1cccc(S(=O)(=O)N2CCCC2)c1	none (no result: RORgamma inh, PKM2 act, VP16 counter)
Oc1cccc(C=NNc2ccccn2)c1	none (no result: RORgamma inh, PKM2 act, VP16 counter)
COCCn1c(C(C)C)nc2ccccc21	none (no result: CtBP-E1A inh)
Cc1cc(C)c(C#N)c(Nc2cccc(C)c2C)n1	none
CCOc1cc(C2NC(=O)NC(C)=C2C(=O)OCc2ccccc2)ccc1O (stereo not drawn)	Six1-Eya2 blk -69
CC(C)(C)c1ccc(C(=O)NNc2cc(N3CCCCC3)nc(N3CCCCC3)n2)cc1	none
COc1ccc(-n2c(=S)[nH]c3cc(C(=O)NCc4ccccc4)ccc3c2=O)c(OC)c1	RORgamma inh 20µM, VP16 counter inconclusive
COC(=O)c1cccc(NC(=O)CC2C(=O)NCCN2C(=O)c2ccc(F)cc2F)c1 (stereo not drawn)	none
CC(C)C(C)(C#N)NC(=O)CSc1nc2scc(-c3ccc(F)cc3)c2c(=O)n1Cc1ccccc1 (stereo not drawn)	RORgamma inh 18µM, VP16 counter inconclusive
